The results in this text go back to PMC7862700, “An all-to-all approach to the identification of sequence-specific readers for epigenetic DNA modifications on cytosine”.

Holding throughout (experiment): DAPPL (digital affinity profiling via proximity ligation, sequencing); 10 mM Tris-HCl pH 7.5, 50 mM NaCl, 1 mM DTT, 4% glycerol, room temperature, 30 min; GST-TFs on glutathione beads, 16-mer random dsDNA library, 0.1% formaldehyde crosslink after washing; high values mean tight binding
Holding throughout (conditions): protein: recombinant; tags: N-terminal GST; dsDNA, one strand shown

For assay [1], the target named is T1, FLI1 (Homo sapiens, UniProt Q01543 1-452).
T1 sequence: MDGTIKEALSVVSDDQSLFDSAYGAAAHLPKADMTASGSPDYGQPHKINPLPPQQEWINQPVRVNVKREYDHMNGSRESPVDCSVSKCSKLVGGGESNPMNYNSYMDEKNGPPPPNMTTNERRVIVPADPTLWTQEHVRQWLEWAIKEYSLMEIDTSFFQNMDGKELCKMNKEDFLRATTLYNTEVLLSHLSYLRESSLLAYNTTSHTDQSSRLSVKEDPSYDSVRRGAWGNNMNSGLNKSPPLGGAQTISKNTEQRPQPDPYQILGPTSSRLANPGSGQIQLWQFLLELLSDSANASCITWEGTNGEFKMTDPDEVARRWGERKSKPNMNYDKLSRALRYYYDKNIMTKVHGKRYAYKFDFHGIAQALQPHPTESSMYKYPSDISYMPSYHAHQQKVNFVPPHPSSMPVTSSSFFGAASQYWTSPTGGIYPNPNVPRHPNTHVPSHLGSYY
A digest of the protocol: (§1)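 Each value of binding signal is a hexamer's read frequency for a factor divided by the same hexamer's frequency in the tag-only sample. Barcoded, bead-captured GST fusions of human transcription factors made in yeast were pooled with that sample and incubated with 200 nmole of a random double-stranded 16-mer DNA library in Tris/NaCl/DTT/glycerol buffer at room temperature for 30 min. Washing, 0.1% formaldehyde crosslinking, proximity ligation, PCR and Illumina NextSeq500 sequencing followed.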

In assay [2] the target is T2, ELK1 (Homo sapiens, UniProt P19419 1-428).
T2 sequence: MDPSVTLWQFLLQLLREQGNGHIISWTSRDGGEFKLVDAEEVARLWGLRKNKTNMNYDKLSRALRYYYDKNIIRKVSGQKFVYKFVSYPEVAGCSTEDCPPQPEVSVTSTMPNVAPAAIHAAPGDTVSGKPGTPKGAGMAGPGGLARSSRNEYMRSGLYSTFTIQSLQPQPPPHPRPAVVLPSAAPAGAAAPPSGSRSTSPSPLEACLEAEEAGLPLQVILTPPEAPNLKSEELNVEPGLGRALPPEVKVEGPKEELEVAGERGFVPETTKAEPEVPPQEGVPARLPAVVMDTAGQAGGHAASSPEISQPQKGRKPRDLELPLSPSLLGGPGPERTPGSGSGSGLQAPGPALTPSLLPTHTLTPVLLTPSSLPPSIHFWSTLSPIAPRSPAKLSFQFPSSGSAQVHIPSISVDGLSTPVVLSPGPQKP
The method in brief:
as §1

Assay [3] deals with T3, GABPA (Homo sapiens, UniProt Q06546 1-454).
T3 sequence: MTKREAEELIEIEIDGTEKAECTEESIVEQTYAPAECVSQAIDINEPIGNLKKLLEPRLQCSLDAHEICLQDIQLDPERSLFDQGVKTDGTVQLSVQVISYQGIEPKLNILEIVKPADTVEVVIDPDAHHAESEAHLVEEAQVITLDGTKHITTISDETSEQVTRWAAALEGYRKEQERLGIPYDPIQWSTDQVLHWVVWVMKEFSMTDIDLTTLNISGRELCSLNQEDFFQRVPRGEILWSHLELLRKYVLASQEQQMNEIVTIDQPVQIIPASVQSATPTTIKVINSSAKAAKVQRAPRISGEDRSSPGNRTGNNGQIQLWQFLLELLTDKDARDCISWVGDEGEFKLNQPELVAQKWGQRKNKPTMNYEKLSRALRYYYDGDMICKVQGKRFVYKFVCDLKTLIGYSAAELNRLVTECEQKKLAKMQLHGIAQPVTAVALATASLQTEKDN
A digest of the protocol:
as §1

The target in assay [4] is T4, ERG (Homo sapiens, UniProt P11308 1-479).
T4 sequence: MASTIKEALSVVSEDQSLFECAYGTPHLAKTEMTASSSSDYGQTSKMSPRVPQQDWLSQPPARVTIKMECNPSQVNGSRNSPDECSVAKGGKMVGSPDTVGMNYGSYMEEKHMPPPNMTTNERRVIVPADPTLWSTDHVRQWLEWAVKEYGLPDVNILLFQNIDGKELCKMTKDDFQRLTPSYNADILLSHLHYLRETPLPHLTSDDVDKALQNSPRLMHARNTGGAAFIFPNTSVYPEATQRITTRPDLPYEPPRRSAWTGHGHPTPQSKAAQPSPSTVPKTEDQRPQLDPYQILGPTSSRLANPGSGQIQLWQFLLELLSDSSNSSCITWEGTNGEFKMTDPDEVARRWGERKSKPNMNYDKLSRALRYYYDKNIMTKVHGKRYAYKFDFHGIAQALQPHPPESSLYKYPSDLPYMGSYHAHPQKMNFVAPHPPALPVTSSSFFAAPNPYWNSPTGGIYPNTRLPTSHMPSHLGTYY
A digest of the protocol:
as §1

Assay [5] deals with ELF1 (Homo sapiens, UniProt P32519 1-619). A digest of the protocol:
as §1

The target in assay [6] is T5, EHF (Homo sapiens, UniProt Q9NZC4 1-300).
T5 sequence: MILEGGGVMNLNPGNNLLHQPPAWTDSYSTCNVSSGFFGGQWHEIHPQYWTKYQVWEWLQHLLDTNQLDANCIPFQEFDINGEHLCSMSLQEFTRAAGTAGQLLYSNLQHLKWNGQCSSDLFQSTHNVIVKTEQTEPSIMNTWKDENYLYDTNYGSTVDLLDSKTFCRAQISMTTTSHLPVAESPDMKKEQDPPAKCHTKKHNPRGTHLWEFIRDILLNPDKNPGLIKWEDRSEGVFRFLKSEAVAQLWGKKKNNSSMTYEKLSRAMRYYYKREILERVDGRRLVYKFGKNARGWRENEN
A digest of the protocol: as §1

For assay [7], the target named is SPI1 (Homo sapiens, UniProt P17947 1-270). A digest of the protocol: as §1
Assay [8] has as its target SPIB (Homo sapiens, UniProt Q01892 1-262). The method in brief:
as §1

Assay [9] addresses T6, ELK3 (Homo sapiens, UniProt P41970 1-407).
T6 sequence: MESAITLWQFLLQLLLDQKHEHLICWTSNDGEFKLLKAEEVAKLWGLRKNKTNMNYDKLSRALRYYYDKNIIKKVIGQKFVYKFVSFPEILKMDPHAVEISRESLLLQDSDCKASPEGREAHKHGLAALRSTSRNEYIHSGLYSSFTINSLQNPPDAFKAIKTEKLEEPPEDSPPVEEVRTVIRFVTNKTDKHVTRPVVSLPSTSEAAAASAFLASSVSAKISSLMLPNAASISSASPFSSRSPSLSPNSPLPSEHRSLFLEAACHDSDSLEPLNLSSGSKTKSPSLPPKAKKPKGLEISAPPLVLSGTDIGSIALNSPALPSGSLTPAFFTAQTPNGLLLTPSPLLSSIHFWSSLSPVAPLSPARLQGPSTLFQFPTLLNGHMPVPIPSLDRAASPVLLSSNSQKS
The method in brief: as §1

Assay [10] deals with T7, FEV (Homo sapiens, UniProt Q99581 1-238).
T7 sequence: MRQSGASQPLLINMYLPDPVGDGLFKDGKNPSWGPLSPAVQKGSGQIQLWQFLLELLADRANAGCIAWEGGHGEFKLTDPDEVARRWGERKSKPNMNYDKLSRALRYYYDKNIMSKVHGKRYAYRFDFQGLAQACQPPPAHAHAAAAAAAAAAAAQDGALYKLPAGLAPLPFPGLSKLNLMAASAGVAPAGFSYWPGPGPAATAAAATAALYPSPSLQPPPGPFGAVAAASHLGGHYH
A digest of the protocol:
as §1

The target in assay [11] is ETV5 (Homo sapiens, UniProt P41161 1-510). A digest of the protocol:
as §1

In assay [12] the target is T8, SPIC (Homo sapiens, UniProt Q8N5J4 1-248).
T8 sequence: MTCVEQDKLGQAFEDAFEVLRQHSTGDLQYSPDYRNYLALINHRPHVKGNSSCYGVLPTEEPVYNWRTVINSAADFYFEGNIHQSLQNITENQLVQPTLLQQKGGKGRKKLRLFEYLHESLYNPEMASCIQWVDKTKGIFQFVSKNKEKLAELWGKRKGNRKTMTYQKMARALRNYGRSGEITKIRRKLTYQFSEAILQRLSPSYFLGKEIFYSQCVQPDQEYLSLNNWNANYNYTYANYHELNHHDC
The method in brief: as §1

The target of assay [13] is ELF4 (Homo sapiens, UniProt Q99607 1-663). The method in brief:
as §1

For assay [14], the target named is T9, ELK4 (Homo sapiens, UniProt P28324-2 1-405).
T9 sequence: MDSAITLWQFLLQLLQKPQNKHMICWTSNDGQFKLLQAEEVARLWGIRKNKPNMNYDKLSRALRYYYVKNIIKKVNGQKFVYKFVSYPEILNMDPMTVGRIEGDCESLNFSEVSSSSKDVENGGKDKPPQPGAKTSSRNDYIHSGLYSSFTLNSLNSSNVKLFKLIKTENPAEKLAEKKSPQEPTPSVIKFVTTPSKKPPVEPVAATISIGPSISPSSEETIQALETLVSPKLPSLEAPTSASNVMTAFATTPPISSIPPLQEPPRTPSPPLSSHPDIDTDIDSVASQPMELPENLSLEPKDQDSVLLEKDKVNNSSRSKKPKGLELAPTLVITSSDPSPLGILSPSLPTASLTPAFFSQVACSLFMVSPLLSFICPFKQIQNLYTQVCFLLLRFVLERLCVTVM
The method in brief: as §1

Assay [15] has as its target T10, ETV2 (Homo sapiens, UniProt O00321 1-342).
T10 sequence: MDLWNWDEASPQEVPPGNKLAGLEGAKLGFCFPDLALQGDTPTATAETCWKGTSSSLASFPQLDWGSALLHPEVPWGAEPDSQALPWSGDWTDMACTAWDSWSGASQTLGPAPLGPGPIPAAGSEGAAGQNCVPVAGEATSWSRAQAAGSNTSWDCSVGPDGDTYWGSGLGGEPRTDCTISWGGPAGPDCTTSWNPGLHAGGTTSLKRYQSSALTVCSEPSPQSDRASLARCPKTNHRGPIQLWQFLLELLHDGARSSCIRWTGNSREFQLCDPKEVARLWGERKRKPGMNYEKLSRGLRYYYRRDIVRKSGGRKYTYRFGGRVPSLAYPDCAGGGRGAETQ
A digest of the protocol: as §1

Assay [16] deals with T11, ELF3 (Homo sapiens, UniProt P78545 1-371).
T11 sequence: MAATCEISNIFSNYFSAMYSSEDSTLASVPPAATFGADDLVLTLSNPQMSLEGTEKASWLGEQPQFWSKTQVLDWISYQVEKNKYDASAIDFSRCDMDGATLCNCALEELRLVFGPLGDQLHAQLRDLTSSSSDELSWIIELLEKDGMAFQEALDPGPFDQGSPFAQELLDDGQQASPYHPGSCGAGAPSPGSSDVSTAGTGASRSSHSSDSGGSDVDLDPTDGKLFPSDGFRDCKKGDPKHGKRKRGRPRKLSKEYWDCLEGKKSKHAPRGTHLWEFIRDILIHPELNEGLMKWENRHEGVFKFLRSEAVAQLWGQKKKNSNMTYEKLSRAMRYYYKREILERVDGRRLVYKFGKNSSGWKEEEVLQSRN
A digest of the protocol: as §1

Assay [17] has as its target ETV1 (Homo sapiens, UniProt P50549 1-477). The method in brief:
as §1

Sequence of ELF1 (P32519 whole entry): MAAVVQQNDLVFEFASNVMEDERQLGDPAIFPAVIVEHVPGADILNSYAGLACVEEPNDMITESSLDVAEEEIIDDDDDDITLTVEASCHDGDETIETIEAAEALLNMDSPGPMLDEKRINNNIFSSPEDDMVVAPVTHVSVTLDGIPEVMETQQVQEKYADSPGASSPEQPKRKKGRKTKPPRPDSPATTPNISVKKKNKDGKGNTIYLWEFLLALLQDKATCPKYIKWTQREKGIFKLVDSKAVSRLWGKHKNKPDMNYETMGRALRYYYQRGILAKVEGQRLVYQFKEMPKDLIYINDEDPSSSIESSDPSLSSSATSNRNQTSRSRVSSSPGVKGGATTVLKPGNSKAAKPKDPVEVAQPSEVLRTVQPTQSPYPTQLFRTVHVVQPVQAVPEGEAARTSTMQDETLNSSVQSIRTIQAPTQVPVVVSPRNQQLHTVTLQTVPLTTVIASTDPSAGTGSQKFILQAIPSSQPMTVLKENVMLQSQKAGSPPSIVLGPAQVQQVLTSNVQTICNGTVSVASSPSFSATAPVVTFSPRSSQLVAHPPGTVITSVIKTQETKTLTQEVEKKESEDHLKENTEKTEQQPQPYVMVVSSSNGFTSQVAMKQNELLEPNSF
Sequence of ELF4 (Q99607 whole entry): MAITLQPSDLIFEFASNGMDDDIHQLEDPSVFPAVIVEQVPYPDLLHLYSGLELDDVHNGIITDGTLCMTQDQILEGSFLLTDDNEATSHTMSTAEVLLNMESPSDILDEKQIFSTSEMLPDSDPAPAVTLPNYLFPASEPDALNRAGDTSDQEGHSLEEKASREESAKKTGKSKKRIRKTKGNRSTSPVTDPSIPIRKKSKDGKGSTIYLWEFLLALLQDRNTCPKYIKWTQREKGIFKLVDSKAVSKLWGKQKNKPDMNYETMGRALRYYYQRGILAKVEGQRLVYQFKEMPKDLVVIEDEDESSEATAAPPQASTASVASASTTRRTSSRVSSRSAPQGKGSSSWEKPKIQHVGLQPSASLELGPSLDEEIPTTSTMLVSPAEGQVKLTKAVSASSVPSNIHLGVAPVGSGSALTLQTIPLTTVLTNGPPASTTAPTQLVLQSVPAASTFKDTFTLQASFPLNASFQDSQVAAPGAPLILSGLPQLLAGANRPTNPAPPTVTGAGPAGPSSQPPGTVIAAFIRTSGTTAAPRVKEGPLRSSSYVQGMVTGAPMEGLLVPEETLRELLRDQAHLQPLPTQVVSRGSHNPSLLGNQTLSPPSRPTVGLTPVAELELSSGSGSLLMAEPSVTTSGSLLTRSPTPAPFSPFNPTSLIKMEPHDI
Sequence of SPIB (Q01892 whole entry): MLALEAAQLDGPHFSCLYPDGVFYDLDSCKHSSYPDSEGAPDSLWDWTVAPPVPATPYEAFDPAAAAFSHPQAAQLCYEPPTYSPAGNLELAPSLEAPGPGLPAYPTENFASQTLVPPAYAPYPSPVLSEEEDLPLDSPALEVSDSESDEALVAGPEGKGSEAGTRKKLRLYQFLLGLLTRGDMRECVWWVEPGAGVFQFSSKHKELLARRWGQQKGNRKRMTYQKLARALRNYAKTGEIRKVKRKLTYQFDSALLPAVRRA
Sequence of ETV5 (P41161 whole entry): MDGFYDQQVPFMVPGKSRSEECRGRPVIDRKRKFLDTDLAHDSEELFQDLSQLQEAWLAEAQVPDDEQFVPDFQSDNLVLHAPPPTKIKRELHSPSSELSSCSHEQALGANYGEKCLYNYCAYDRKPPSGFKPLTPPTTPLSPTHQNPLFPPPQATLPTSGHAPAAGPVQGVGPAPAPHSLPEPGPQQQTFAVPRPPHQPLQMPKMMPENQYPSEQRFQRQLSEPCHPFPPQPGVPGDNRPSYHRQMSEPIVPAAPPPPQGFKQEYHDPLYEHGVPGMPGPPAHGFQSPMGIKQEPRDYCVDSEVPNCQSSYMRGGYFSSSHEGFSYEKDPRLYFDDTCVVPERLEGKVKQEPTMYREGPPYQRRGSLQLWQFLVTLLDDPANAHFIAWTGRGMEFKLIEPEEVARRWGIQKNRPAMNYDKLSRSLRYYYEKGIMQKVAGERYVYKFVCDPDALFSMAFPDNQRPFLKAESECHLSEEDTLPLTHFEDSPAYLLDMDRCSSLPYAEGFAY
Sequence of ETV1 (P50549 whole entry): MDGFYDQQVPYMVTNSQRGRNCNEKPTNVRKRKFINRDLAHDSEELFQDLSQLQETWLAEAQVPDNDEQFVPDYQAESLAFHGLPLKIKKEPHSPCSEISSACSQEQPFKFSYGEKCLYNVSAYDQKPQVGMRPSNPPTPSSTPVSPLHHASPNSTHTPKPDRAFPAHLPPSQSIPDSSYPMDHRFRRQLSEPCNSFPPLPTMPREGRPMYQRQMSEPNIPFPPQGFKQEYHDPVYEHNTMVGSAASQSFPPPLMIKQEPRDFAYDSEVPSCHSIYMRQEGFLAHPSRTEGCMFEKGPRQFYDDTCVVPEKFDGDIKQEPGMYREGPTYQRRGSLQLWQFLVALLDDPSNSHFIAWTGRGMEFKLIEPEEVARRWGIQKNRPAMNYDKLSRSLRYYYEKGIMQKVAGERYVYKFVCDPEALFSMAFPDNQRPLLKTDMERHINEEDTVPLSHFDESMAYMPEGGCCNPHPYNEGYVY

With GTTGCA, the binding signal was 1.25 fold enrichment (6-mer frequency, TF over GST control) in assay [1]; 1.15 fold enrichment (6-mer frequency, TF over GST control) in assay [2]; 1.16 fold enrichment (6-mer frequency, TF over GST control) in assay [3]; 1.01 fold enrichment (6-mer frequency, TF over GST control) in assay [4]; 1.14 fold enrichment (6-mer frequency, TF over GST control) in [5]; 1.2 fold enrichment (6-mer frequency, TF over GST control) in [6]. The binding signal in [7] was 1.15 fold enrichment (6-mer frequency, TF over GST control); in [8], 1.1 fold enrichment (6-mer frequency, TF over GST control); in assay [9] it was 1.25 fold enrichment (6-mer frequency, TF over GST control); in [10] it was 1.11 fold enrichment (6-mer frequency, TF over GST control); in [11] it was 1.16 fold enrichment (6-mer frequency, TF over GST control); in assay [12] it was 1.11 fold enrichment (6-mer frequency, TF over GST control). The binding signal is 1.15 fold enrichment (6-mer frequency, TF over GST control) in [13]; 1.06 fold enrichment (6-mer frequency, TF over GST control) in [14]; 1.06 fold enrichment (6-mer frequency, TF over GST control) in [15]; 1.1 fold enrichment (6-mer frequency, TF over GST control) in assay [16]; 1.19 fold enrichment (6-mer frequency, TF over GST control) in [17].
For the sequence ACCCGG, the binding signal in assay [1] is 1.62 fold enrichment (6-mer frequency, TF over GST control); in [2], 1.67 fold enrichment (6-mer frequency, TF over GST control); in assay [3], 1.62 fold enrichment (6-mer frequency, TF over GST control); in [4], 1.84 fold enrichment (6-mer frequency, TF over GST control); in [5], 1.75 fold enrichment (6-mer frequency, TF over GST control); in assay [6], 1.96 fold enrichment (6-mer frequency, TF over GST control). The binding signal was 1.54 fold enrichment (6-mer frequency, TF over GST control) in assay [7]; 1.77 fold enrichment (6-mer frequency, TF over GST control) in assay [8]; 1.71 fold enrichment (6-mer frequency, TF over GST control) in assay [9]; 1.61 fold enrichment (6-mer frequency, TF over GST control) in assay [10]; 1.89 fold enrichment (6-mer frequency, TF over GST control) in assay [11]; 1.61 fold enrichment (6-mer frequency, TF over GST control) in [12]. For the same sequence, the binding signal in assay [13] is 1.7 fold enrichment (6-mer frequency, TF over GST control); in assay [14], 1.52 fold enrichment (6-mer frequency, TF over GST control); in assay [15], 1.63 fold enrichment (6-mer frequency, TF over GST control); in assay [16] it was 1.77 fold enrichment (6-mer frequency, TF over GST control); in [17], 1.81 fold enrichment (6-mer frequency, TF over GST control).
